This is an account of results in PubChem BioAssay AID430 (Sanford-Burnham Center for Chemical Genomics, 2006).

In all, about 63,000 compounds went through this assay and about 1,100 (1.7%) were called active. What follows is part of a selection rich in actives, with near analogues and random picks from the rest. Results with a measured potency or affinity are listed apart. Values without a mark were called inactive. No stated cut-off is given here; in the data, active means cytotoxicity above about 50%; inactive means the rest.

The assay can be described thus: HPDE-C7 pancreatic duct cell viability loss – fluorescence, HTS (AID 430).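 Further: cells exposed to compound for 48 hours before viability readout; 0% = vehicle and 100% = reference cytotoxic drug.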 To be noted: HPDE-C7 pancreatic duct cells viability, at 10 µM, hits give high values.
Regarding `CCOC(=O)Cc1c(C)c2ccc(N(CC)CC)cc2oc1=O`, the cytotoxicity is -17.8%.

Regarding `Cn1c(-c2ccc3c(c2)OCO3)cnc1NCc1cccc(Cl)c1`, the cytotoxicity is 71.3% (active).

For `CCCCC(c1nnnn1CS(=O)(=O)c1ccc(C)cc1)N1CCN(c2ccccc2)CC1` (stereo not given), the cytotoxicity is -30%.

As to `CNc1oc(-c2ccccc2Cl)nc1C#N`, the cytotoxicity was -3.8%.

As to `Cc1ccc2[nH]c(=O)c(CNC(C)(C)C)cc2c1`, the cytotoxicity is 1.4%.

As for `CCOC(=O)c1c(NC(C)=O)sc2c(O)c(CN3CCN(CC)CC3)ccc12`, the cytotoxicity is 68% (active).

In the case of `COCCOC(=O)C1=C(C)NC(SCC(=O)NC(C)(C)C)=C(C#N)C1c1ccco1` (stereo not given), the cytotoxicity was 10.7%.

As for `CC(C)N1CC(C(=O)Nc2nc3ccccc3s2)CC1=O` (stereo not given), the cytotoxicity is -0.4%.

Turning to `COC(=O)c1ccccc1Nc1ccccc1`, the cytotoxicity was -2.7%.

Regarding `COc1ccc(OC)c(C2=Nn3c(nnc3-c3cc(OC)c(OC)c(OC)c3)SC2)c1`, the cytotoxicity is 4.4%.

As to `CC1(C)Cc2c(sc3c2c(=N)n(Cc2ccco2)c(=O)n3CC(=O)Nc2ccc(Cl)cc2)CO1`, the cytotoxicity was 51.5% (active).

For the compound `COc1ccc(CN(C)C2CCCCC2)cc1`, the cytotoxicity was 12.6%.

As for `COc1cc(NC(=O)Cc2nn(C)c(=O)c3ccccc23)cc(OC)c1`, the cytotoxicity was 19.8%.

Regarding `COc1cc(CNc2ccc(C)c(C)c2)cc(OC)c1OC`, the cytotoxicity is 46.9%.

For the compound `CC(=O)C1=C(C)NC(SCC(=O)c2ccc(Cl)cc2Cl)=C(C#N)C1c1ccco1` (stereo not given), the cytotoxicity was 40.9%.

With `O=C(COC(=O)c1ccccc1NC(=O)c1ccco1)Nc1ccc2c(c1)OCO2`, the cytotoxicity was -13.5%.

Take `CCOC(=O)N1CCN(c2c(N3CCc4ccccc4C3)c(=O)c2=O)CC1`: the cytotoxicity is -10.2%.

Take `CCN1CCN(CCNC(=O)c2ccc(CS(=O)(=O)c3ccccc3C)o2)CC1`: the cytotoxicity is -0.5%.

As for `CCN(CC)c1ccc(NC(=O)c2cc(OC)cc(OC)c2)c(C)c1`, the cytotoxicity was 53.5% (active).

As to `CCCS(=O)(=O)c1c(S(=O)(=O)CCC)c2ccccn2c1C(=O)OC`, the cytotoxicity is -3.7%.

Take `CCOC(=O)N1CCN(c2cc(NCCC(=O)O)c3c4c(onc24)-c2ccccc2C3=O)CC1`: the cytotoxicity is 58.8% (active).

Turning to `N#Cc1c(/N=C/N2CCCC2)oc(-c2ccccc2)c1-c1ccccc1`, the cytotoxicity is 13.1%.

Turning to `O=C(Oc1ccc2c(c1)OCO2)c1ccncc1`, the cytotoxicity was 10.6%.

Turning to `Cc1nc2ccccc2n1-c1ccccc1`, the cytotoxicity is -4%.

In the case of `O=C(NCc1ccco1)C1CCN(S(=O)(=O)c2ccc(-n3cnnn3)cc2)CC1`, the cytotoxicity was -7.4%.
